# Data taken from PubChem BioAssay (NCATS).
# Inconclusive results are not listed. A number with no mark means an inactive call. Calls of active or inactive are those of the source. Calls come from the whole dose curve; as a rule, active = well fitted inhibition curve with a large enough effect; inconclusive = small, poorly fitted or top-dose-only effect; inactive = flat fitted curve, though single readings scatter.
# Assay: P-glycoprotein substrates identified in KB-8-5-11 adenocarcinoma cell line, qHTS therapeutic library screen (AID 1346987); note: nearly all actives have a fitted effect of over 65% in size
# Conditions: KB-8-5-11 (P-gp overexpressing) viability, CellTiter-Glo, 72 h; series mostly up to 44.5 µM; activity change, negative = cytotoxicity: at the top concentration
# Summary of the method: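 Luminescence from CellTiter-Glo, read 5 min after addition, quantified survival of KB-8-5-11 (P-gp-overexpressing) cells exposed to compounds for 72 h. AC50 was derived from concentration-response curves.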
# % is set by controls: 0 for no effect and ±100 for the full control effect.
SMILES,"activity change, negative = cytotoxicity",outcome
CC(C)N(CCCNC(=O)Nc1ccc(C(C)(C)C)cc1)C[C@H]1O[C@@H](n2ccc3c(N)ncnc32)[C@H](O)[C@@H]1O,8.7%,–
NC(=O)C(O[C@@H]1O[C@H](CO[C@@H]2O[C@H](CO)[C@@H](O)[C@H](O)[C@H]2O)[C@@H](O)[C@H](O)[C@H]1O)c1ccccc1 (stereo not given in full),4.32% [at 17.3 µM],–
CC1(O)CC(O)C2C(C(=O)O)=COC(OC3OC(CO)C(O)C(O)C3OC(=O)/C=C/c3ccc(O)cc3)C21 (stereo not given),–,inactive [at 17.3 µM]
COc1cc(O)c2c(c1)C1(OC2=O)C(C)=CC(=O)C1O (stereo not given),2.74%,–
CC1=CC23[C@H](C=C(C(=O)O)[C@@H]2COC(=O)[C@]3(O)CO)[C@@H]1C (stereo not given in full),2.83%,–
O=C(O)c1cccc(C(=O)CCC2OC(n3cnc4c(=O)[nH]cnc43)C(O)C2O)c1 (stereo not given),–,inactive [at 17.3 µM]
CC(NC(=O)c1ccccc1N)C(=O)O (stereo not given),5.71%,–
C/C=C1/CC2C(=O)Nc3cc(O)c(OC)cc3C(=O)N2C1 (stereo not given),–,inactive
OC[C@@]1(O)CO[C@@H](OC[C@H]2O[C@@H](Oc3ccccc3)[C@H](O)[C@@H](O)[C@@H]2O)[C@@H]1O,–,inactive
CN[C@H](CNC(=O)N1CCC[C@@H]([C@@H](OCCNC(=O)OC)c2cccc(Cl)c2)C1)C[C@H]1CCCOC1,–,inactive
